Assay outcomes from PubChem.
The list is not random: actives were taken first. Their share in the collection is about 3.4%.
GPR151 activ: activators of human GPR151; activation, % at 11.2 µM; PathHunter beta-arrestin GPR151 cells, luminescence; 650,000 compounds, 1% hits; in the data active means activation above about 4.9%;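 further: 0% = median of compound wells and 100% = cells with positive control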
FBW7 act: activators of human E3 ligase FBW7 | normalized activity (activation), % at 26.1 µM | 650,000 compounds, 0.13% hits | Q969H0 | AID 1259310 | AlphaScreen FBW7–phospho-cyclin E peptide binding, activator screen; in the data active means normalized activity above about 1.9%;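 further: purified mutant Fbw7 with reduced substrate affinity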
Target sequence (Q969H0 whole entry, looked up): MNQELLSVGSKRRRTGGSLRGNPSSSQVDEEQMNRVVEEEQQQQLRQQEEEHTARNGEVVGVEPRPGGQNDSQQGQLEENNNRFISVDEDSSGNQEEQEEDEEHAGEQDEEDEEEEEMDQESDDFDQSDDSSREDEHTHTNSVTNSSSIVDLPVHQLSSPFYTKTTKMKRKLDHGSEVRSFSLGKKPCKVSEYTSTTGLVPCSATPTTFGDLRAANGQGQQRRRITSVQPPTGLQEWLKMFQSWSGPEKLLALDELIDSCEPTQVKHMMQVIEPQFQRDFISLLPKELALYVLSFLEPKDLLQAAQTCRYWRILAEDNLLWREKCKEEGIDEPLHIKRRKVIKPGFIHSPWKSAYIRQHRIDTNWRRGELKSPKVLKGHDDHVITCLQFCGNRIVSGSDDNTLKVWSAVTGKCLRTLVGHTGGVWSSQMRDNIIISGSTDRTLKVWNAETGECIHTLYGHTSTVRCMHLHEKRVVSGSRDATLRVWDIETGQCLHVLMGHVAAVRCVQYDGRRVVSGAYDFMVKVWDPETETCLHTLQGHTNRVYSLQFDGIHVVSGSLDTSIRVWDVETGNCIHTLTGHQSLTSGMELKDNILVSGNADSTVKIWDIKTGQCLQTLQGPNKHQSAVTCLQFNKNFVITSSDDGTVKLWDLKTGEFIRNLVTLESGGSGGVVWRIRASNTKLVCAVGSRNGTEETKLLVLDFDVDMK
MITF inh: human MITF inhibition, primary screen | inhibition, % at 2.6 µM | AID 1259374 | AlphaScreen MITF homodimerization, bead proximity signal | 650,000 compounds, 0.91% hits | O75030; in the data active means inhibition above about 50%;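 further: 0% = vehicle wells with protein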
TEAD-YAP inh: TEAD-YAP interaction inhibition; 640,000 compounds, 1.4% hits; inhibition, % at 9.12 µM; HEK-TIYL cells, TEAD-Gal4/YAP UAS-luciferase luminescence; in the data active means inhibition above about 32%;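 further: 0% = median of test compound wells and 100% = reference inhibitor wells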
Starred values were filed as active, the others as inactive.

`COc1ccccc1NC(=O)N1CCC(C(=O)Nc2cc(C)cc(C)c2)CC1` gave GPR151 activ 1, FBW7 act 0, MITF inh -8 and TEAD-YAP inh 0.
Screening CCC[n+]1cccc2ccc3cccnc3c21 returned GPR151 activ -1, FBW7 act 0, MITF inh 11 and TEAD-YAP inh 54*.
For O=C1CC(c2ccc3c(c2)OCO3)c2ccc3ccccc3c2N1 (stereo not drawn) the results were GPR151 activ 2, FBW7 act 0, MITF inh 12 and TEAD-YAP inh 12.
Screening NCCNCCOCCOc1ccc(I)cc1 returned GPR151 activ 1, FBW7 act 0, MITF inh 38 and TEAD-YAP inh 5.
`CCn1nc2n(CC(=O)NC3CCCCC3C)c3ccccc3n2c1=O` (stereo not drawn) gave GPR151 activ 4, FBW7 act 0, MITF inh -2 and TEAD-YAP inh -1.
Cc1ccccc1CN1C(=O)CSc2ccc(C(=O)N3CCCC3)cc21 was read as GPR151 activ 0, FBW7 act 0, MITF inh 6 and TEAD-YAP inh 11.
For CNC(=O)c1ccccc1Nc1nc(Nc2ccc(-n3cnc(N4CCOCC4)n3)cc2)ncc1Cl the results were GPR151 activ 1, FBW7 act 0, MITF inh 20 and TEAD-YAP inh 31.
`CC1CCN(Cc2nnnn2CCCC(=O)NCCCc2cccnc2)CC1` gave GPR151 activ -1, FBW7 act 0, MITF inh 2 and TEAD-YAP inh 7.
`OCC1CCCCN1Cc1cccc(Cl)c1Cl` (stereo not drawn) gave GPR151 activ -1, FBW7 act 1, MITF inh 6 and TEAD-YAP inh 3.
`C=CCNCCOCCOc1ccccc1C(C)CC` (stereo not drawn) gave GPR151 activ 5, FBW7 act 0, MITF inh 31 and TEAD-YAP inh 7.
`Cc1nc2cc(-c3ccccc3)nn2c(C)c1CCC(=O)O` gave GPR151 activ -5, FBW7 act 0, MITF inh 6 and TEAD-YAP inh 51*.
For COc1ccc(C(=O)/C(=C\c2ccco2)N2C=CC=CC2=C(C#N)C#N)cc1 the results were GPR151 activ -4, FBW7 act 0, MITF inh 5 and TEAD-YAP inh 43*.
`Cc1cnc(CNc2cc(-c3ccccc3F)nc(-c3ccccn3)n2)nc1` gave GPR151 activ 2, FBW7 act -1, MITF inh 24 and TEAD-YAP inh 33*.
Cc1cccc(NC(=O)N2CCC(c3nnc(C4CC4)s3)CC2)c1 was read as GPR151 activ 0, FBW7 act 3.1*, MITF inh 9 and TEAD-YAP inh -1.
COc1ccc2cc3c(N)nn(C(=O)c4cccnc4)c3nc2c1 was read as GPR151 activ 0, FBW7 act 0, MITF inh -11 and TEAD-YAP inh 32*.
For COc1ccc(OC)c(C2NC(=O)c3[nH]nc(-c4ccc(C)cc4)c32)c1 (stereo not drawn) the results were GPR151 activ 2, FBW7 act 0, MITF inh 8 and TEAD-YAP inh 62*.
For CCOc1ccc(Br)cc1C1C2=C(CCCC2=O)N(CC(=O)O)C2=C1C(=O)CCC2 the results were GPR151 activ 0, FBW7 act 1.9*, MITF inh -12 and TEAD-YAP inh 4.
Cc1ccc(N(CCC#N)C(=O)/C(C#N)=C/c2ccco2)cc1 was read as GPR151 activ 0, FBW7 act 0, MITF inh -2 and TEAD-YAP inh -1.
For Cc1ccccc1NC(=O)N1CCC(Cn2cnc3ccccc32)CC1 the results were GPR151 activ -1, FBW7 act 0, MITF inh -8 and TEAD-YAP inh -7.
Screening CCN1C=C\C(=C/C=C(/C=C/c2cc[n+](CC)cc2)c2cc[n+](CC)c3ccccc23)c2ccccc21 returned GPR151 activ 0, FBW7 act 0, MITF inh 1 and TEAD-YAP inh 7.
Screening CC(C)c1ccc(/C=C2/C(=O)N(C)C(=S)N2C)cc1 returned GPR151 activ -1, FBW7 act 0, MITF inh 8 and TEAD-YAP inh -15.
For Cc1nc2ccccc2c(=O)n1/N=C/c1ccc(O)c(O)c1O the results were GPR151 activ 0, FBW7 act 0, MITF inh 57* and TEAD-YAP inh 3.
